Active and inactive are the calls of the source. Rule for the calls: active = hit-call score of the fitted dose curve at least 0.9, where 1 is the maximum; inactive = score below 0.9.
Assay: ATG_M_61_CIS: Attagene CIS-FACTORIAL HepG2 Assay for M61 Transcription Factor (Internal Marker) (AID 2282937)
Conditions: HepG2 Attagene CIS-FACTORIAL M61 internal marker reporter; actives raise or lower the signal
How it was run: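 Using transiently transfected HepG2 liver cells, reporter transcript levels were assessed 24 h post-dosing by RT-PCR and capillary electrophoresis. Changes in either direction were fitted relative to DMSO controls.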

Row | SMILES | outcome
1 | CCCCC(CC)COC(=O)CCCCC(=O)OCc1ccccc1 (centres undefined) | inactive
2 | FC(F)(I)C(F)(F)C(F)(F)C(F)(F)C(F)(F)C(F)(F)I | inactive
3 | Cc1oc(-c2ccccc2)nc1CCOc1ccc(C[C@H](Nc2ccccc2C(=O)c2ccccc2)C(=O)O)cc1 | inactive
4 | CN1CCC[C@H]1c1cccnc1 | inactive
5 | COCC(C)OCC(C)O (centres undefined) | inactive
6 | CN1CCN(c2ccccc2/C=C2\SCCN(c3ccc(Cl)c(Cl)c3)C2=O)CC1 | inactive
7 | CC(C)(C)CC(C)(C)c1ccc(O)c(-n2nc3ccccc3n2)c1 | inactive
8 | C[C@@H]1C[C@H]2[C@@H]3CCC4=CC(=O)C=C[C@]4(C)[C@@]3(F)[C@@H](O)C[C@]2(C)[C@@]1(O)C(=O)COP(=O)(O)O | inactive
9 | CCc1nn(C2CCCCC2)c2cc(C3(C#N)CCC(C(=O)O)CC3)ccc12 (centres undefined) | inactive
10 | N#C[C@@H]1CC(F)(F)CN1C(=O)CNC1CC2CCC(C1)N2c1ncccn1 (some centres undefined) | inactive
11 | CCCCCCCCC(=O)O | inactive
12 | NC(=O)N(O)[C@@H]1C=C[C@H](Oc2cccc(Oc3ccc(F)cc3)c2)C1 | inactive
13 | CC(=O)CC(C)(C)O | inactive
14 | CCCCCCCCCCCCCC[N+](C)(C)C | inactive
15 | CC(=O)NC1(c2cccc(F)c2)CCN(CC[C@@]2(c3ccc(Cl)c(Cl)c3)CN(c3ccccc3)C(=O)CO2)CC1 | inactive
16 | CCCCCCCCCCCCc1ccccc1S(=O)(=O)O | inactive
17 | Cc1cc(CCN2CCN(c3nsc4ccccc34)CC2)cc2c1NC(=O)CC2(C)C | inactive
18 | CCCCCCC(=O)O | inactive
19 | OC1CCC(C2CCCCC2)CC1 (centres undefined) | inactive
